Reference: PubChem BioAssay AID1224852 (National Center for Advancing Translational Sciences (NCATS), 2016)
Inconclusive results are not listed. Values without a mark were called inactive. Calls follow the shape of the dose curve; as a rule, active = well fitted curve in the direction sought with a large enough effect (not every such curve was filed as active); inconclusive = small, poorly fitted or top-dose-only effect, or effect the other way, or another doubt; inactive = no such curve, though single readings can be large or run the other way.

experiment: Cell viability assay for measurement of the protective activity of small molecules against cell death caused by Zika virus infection in human neural progenitor cells (hNPCs); details: hNPC ZIKV-induced death protection, ATP luminescence, 72 h; series mostly up to 46.1 µM; protection, negative = more death: at the top concentration;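 also: 0% = ZIKV-infected cells without compound and 100% = uninfected cells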
From the text: National Center for Advancing Translational Sciences [NCATS] Johns Hopkins University School of Medicine Florida State University Assay Overview: Zika virus infection causes cell death in certain cell types including human neural progenitor cells (hNPCs), astrocytes, and astrocytoma cell line (SNB-19). This cell viability assay measures the ATP content (level) in human neural progenitor cells (hNPCs) using a luminescence readout that is proportional to viable cell numbers. Decrease in the luminescence signal after Zika virus infection indicates the cell death caused by Zika virus. Small molecule inhibitors […] the decreased luminescence signal after Zika virus infection, indicating the protective effect of that small molecule on the cell death caused by Zika virus infection. This observed protective effect of small molecules against Zika virus induced cell death may result from inhibition of virus replication or cellular response to the virus infection.
Assay Protocol Summary: The medium for hNPCs consists of DMEM/F12, N2 supplement (ThermoFisher, Cat.# 17502048), NEAA (ThermoFisher, Cat. # 11140050), 2 ug/ml heparin, 2 uM cyclopamine, and B27 (ThermoFisher, Cat. # 17504044). The ATP content assay kit (PerkinElmer, Cat.# 6016731) was used to determine cell viability. The reagent was reconstituted and prepared as described by the manufacturer. Cells were seeded in 384- or 1536-well assay plates and cultured at 37 C with 5% CO2 for 16 to 20 hours. The typical cell seeding density in the 1536-well plate assay is 350 cells/well in 3 ul medium for hNPCs in the tissue cultured treated/PDL coated plates. Compounds were added to cells and incubated for one hour before addition of ZIKV solution to cells (2 FFU/cell). After incubation at 37 C with 5% CO2 for 72 hours, the reagent mixture of the ATP content assay kit was added to each well, followed by incubation at room temperature for 10 minutes. The luminescence intensity of the assay plates was measured using a ViewLux plate reader (PerkinElmer). […] The percentage inhibitions of the decreased cell viability by small molecule inhibitors were then calculated.

Point of comparison: O=C(Nc1ccc([N+](=O)[O-])cc1Cl)c1cc(Cl)ccc1O, “protection, negative = more death” value -78.3%. Against it:
- O=C(/C=C/c1ccc(O)cc1)c1ccc(O)cc1O — higher, -43.6%
- COc1ccc(/C=C/C(=O)Nc2ccccc2C(=O)O)cc1OC — higher, -34.7%
- CN(C)CCCSc1ccccc1NC(=O)/C=C/c1ccccc1 — higher, 8.23%
- O=C(O)CCC(=O)c1ccc(-c2ccccc2)cc1 — higher, 0.919%
- Cc1ccc(C(=O)c2ccc(CC(=O)O)n2C)cc1 — higher, -31.2%
- NC1CCC(Nc2nc(Nc3ccc(C(=O)N4CCCCC4)cc3)c3ncn(-c4cccc(F)c4)c3n2)CC1 (stereo not given) — lower, -79.2%
- C[C@@H](O[C@H]1OCCN(Cc2n[nH]c(=O)[nH]2)[C@@H]1c1ccc(F)cc1)c1cc(C(F)(F)F)cc(C(F)(F)F)c1 — higher, -76.8%
- Oc1cc(O)cc(/C=C/c2ccc(O)c(O)c2)c1 — higher, -63.8%
- Nc1ccc(N=Nc2ccccc2)c(N)n1 — higher, -38.4%
- CC(=O)Nc1ccc([C@H](C)C(=O)Nc2ncc(C(C)C)s2)cc1 — higher, -64.6%
- COc1ccc(-c2cc(=S)ss2)cc1 — higher, -17.4%
- CC(=NNC(=S)N1CCC1)c1ccccn1 — higher, -76.1%
- O=C(CS)Nc1ccccc1 — higher, -49.6%
- CCC(C)SSc1ncc[nH]1 (stereo not given) — higher, -78%
- O=c1c(-c2ccc(O)cc2)coc2cc(OC3O[C@H](CO)[C@H](O)[C@H](O)[C@H]3O)cc(O)c12 (stereo not given in full) — higher, -70.7%
- Cc1csc(NC(=O)c2sc3nc4c(c(C(F)(F)F)c3c2N)CCC4)n1 — higher, -75.6%
- CCN1CCC(n2cc(CNc3cc(Cl)c4ncc(C#N)c(Nc5ccc(F)c(Cl)c5)c4c3)nn2)CC1 — higher, -77.7%
- COc1ccc(C=CC(=O)Nc2ccccc2C(=O)O)cc1OC — higher, -50%
- O=C(O)c1ccccc1Nc1cccc(C(F)(F)F)c1 — higher, 2.86%
- Nc1cc(C(F)(F)F)ccc1S — lower, -79.8%
- Cc1ccc(O)c(N=Nc2ccccc2)n1 — higher, -70.1%
- O=C(C=CC=Cc1ccc2c(c1)OCO2)N1CCCCC1 — higher, -34.5%
- NC(N)=NN=C(/C=C/c1ccc([N+](=O)[O-])o1)/C=C/c1ccc([N+](=O)[O-])o1 — lower, -84%
- COc1cccc2c1C(=O)c1c(O)c3c(c(O)c1C2=O)C[C@@](O)(C(=O)CO)C[C@@H]3O[C@H]1C[C@H](N)[C@H](O[C@@H]2CCCCO2)[C@H](C)O1 — lower, -84.3%
- O=C(O)[C@@H](c1ccc(OCc2ccc3ccccc3n2)cc1)C1CCCC1 — higher, -1.95%
- CC(C(=O)O)c1ccc(C(=O)c2cccs2)cc1 (stereo not given) — higher, 2.89%
- CCN(CC)c1ccc(C(=C2C=CC(=[N+](CC)CC)C=C2)c2cc(S(=O)(=O)O)ccc2S(=O)(=O)[O-])cc1 — higher, -44.4%
- c1ccc2[nH]c(-c3cscn3)nc2c1 — higher, -20.6%
- O=C(Nc1ncc([N+](=O)[O-])s1)c1cccs1 — higher, -40.1%
- Cc1cc(O)c2c(c1)C(=O)c1cc(O)cc(O)c1C2=O — higher, -8.67%
- CN(C)c1cc(NC(=O)CNC(C)(C)C)c(O)c2c1C[C@@H]1C[C@H]3[C@H](N(C)C)C(=O)C(C(N)=O)=C(O)[C@@]3(O)C(=O)C1=C2O — higher, -8.43%
- N[C@H](CSC(c1ccccc1)(c1ccccc1)c1ccccc1)C(=O)O — higher, -43.3%
- CC(=O)OC(C)OC(=O)C(C)c1ccc(-c2ccccc2)c(F)c1 (stereo not given) — higher, 0.83%
- CCCCCCCCCCCC(=O)[O][Sn]([CH2]CCC)([CH2]CCC)[O]C(=O)CCCCCCCCCCC — higher, 9.07%

Point of comparison: CC(=O)Oc1ccccc1C(=O)Nc1ncc([N+](=O)[O-])s1, “protection, negative = more death” value -68.9% [at 88.3 µM]. Against it:
- CN(C)c1ccc(N=NS(=O)(=O)O)cc1 — higher, -43.6% [at 88.3 µM]
- Nc1nc2ccc([N+](=O)[O-])cc2s1 — higher, -22.2% [at 88.3 µM]
- CC(C)(C)OC(=O)CN(Cc1ccc(Cl)cc1)Cc1ccc([N+](=O)[O-])s1 — higher, -60.6% [at 88.3 µM]

With Nc1ncnc2c1ncn2[C@@H]1O[C@@H](CO)[C@H](O)[C@H]1O the “protection, negative = more death” value was -14.4% [at 23.8 µM].
